Hits are enriched below; roughly 2% of the tested compounds scored in any of these assays.
M4 PAM: potentiates acetylcholine response at human M4 receptor. CHO-K1 hM4/Gqi5, Fluo-8 calcium fluorescence, ACh EC20; 0% = ACh EC20, 100% = maximal ACh. activation, % at 3 µM. 360,000 compounds, 0.4% hits. P08173;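 active means activation above its plate's cutoff, the mean activation of sample wells plus 3 SD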
Target sequence (P08173 whole entry, looked up): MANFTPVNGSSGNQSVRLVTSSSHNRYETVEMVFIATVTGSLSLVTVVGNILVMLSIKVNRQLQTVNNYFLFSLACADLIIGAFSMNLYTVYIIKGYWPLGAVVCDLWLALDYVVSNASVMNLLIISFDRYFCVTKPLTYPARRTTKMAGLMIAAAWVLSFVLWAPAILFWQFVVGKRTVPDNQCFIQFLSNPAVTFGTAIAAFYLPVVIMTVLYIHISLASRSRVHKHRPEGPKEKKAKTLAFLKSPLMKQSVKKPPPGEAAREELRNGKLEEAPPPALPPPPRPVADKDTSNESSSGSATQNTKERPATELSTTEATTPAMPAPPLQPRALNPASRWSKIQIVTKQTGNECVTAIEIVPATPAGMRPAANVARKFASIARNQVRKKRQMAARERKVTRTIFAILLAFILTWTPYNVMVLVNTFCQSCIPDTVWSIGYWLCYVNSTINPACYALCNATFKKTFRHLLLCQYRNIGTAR
CHO-K1 Ca antag: nonselective inhibitor or artifact in parental CHO-K1 cells. ATP-induced calcium, Fluo-8 fluorescence. inhibition, % at 3 µM. 360,000 compounds, 0.6% hits. AID 602250;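 active means inhibition above a per-plate cutoff, the plate's mean sample inhibition plus 3 SD, cut at about 24% in these data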;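 further: 0% = DMSO plus EC80 ATP and 100% = DMSO alone without ATP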
CHRM4 antagonist: blocks acetylcholine activation of human M4 receptor; P08173; CHO-hM4 cells, ACh EC80, Fluo-8 calcium fluorescence; inhibition, % at 3 µM; 360,000 compounds, 0.73% hits; AID 624125;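 active means inhibition above its plate's cutoff, the mean inhibition of sample wells plus 3 SD, cut at about 27% in these data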;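 further: 0% = acetylcholine EC80 with DMSO and 100% = DMSO without agonist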
CHO-K1 Ca ag: M1 agonist counterscreen hit in parental CHO-K1 cells | Fluo-8 calcium fluorescence; scaled to maximal ATP response, vehicle zero | activation, % at 3 µM | 360,000 compounds, 0.48% hits; in the data active means activation above about 15%;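 further: untransfected CHO-K1 host cells lacking M1 receptor as counterscreen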
CHRM4 agonist: agonists of human muscarinic M4 receptor (CHRM4); P08173; CHO-K1 hM4/Gqi5, Fluo-8 calcium fluorescence; vehicle 0%, full acetylcholine response 100%; activation, % at 3 µM; 360,000 compounds, 0.14% hits;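 active means activation above the run mean over all test wells plus 3 SD, cut at about 32% in these data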;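 further: peak over basal fluorescence ratio per well then scaled between controls; 0% = DMSO wells and 100% = acetylcholine at EC100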
CHO-K1 Ca PAM: M1 PAM counterscreen hit in parental CHO-K1 cells; AID 602247; ATP EC20, Fluo-8 calcium fluorescence; 0% at ATP EC20, 100% at ATP max; activation, % at 3 µM; 360,000 compounds, 0.02% hits;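 active means activation above the run cutoff, the mean activation of all test compounds plus 3 SD, cut at about 40% in these data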;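 further: peak over basal fluorescence ratio in a 140 s read after ATP addition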
* = called active by the depositor; x = not tested or not shown; + = active, no number; ! = a repeat was not active.

SMILES	M4 PAM	CHO-K1 Ca antag	CHRM4 antagonist	CHO-K1 Ca ag	CHRM4 agonist	CHO-K1 Ca PAM
Cc1ccc(OCC(=O)c2cc(C)n(Cc3cccs3)c2C)c([N+](=O)[O-])n1	-9.9	28.3*	2.9	7.0	10.6	-11.4
O=C(Nc1ccccc1)c1cc(C2CCCCN2C(=O)CCCc2ccccc2)on1 (stereo not drawn)	-1.4	18.3	-10.2	1.1	5.6	-9.0
CN1CCN(c2ccc(CNC(=O)c3ccc4c(c3)OCCO4)cc2)CC1	-14.0	0.5	7.6	0.4	0.5	-13.8
C#CCOCCOCCOCCNc1nc(N2CCN(C(=O)[C@H](CC(N)=O)n3cc(C(N)[C@@H](C)CC)nn3)CC2)nc(N2CCN(C(=O)[C@H](CCCCN)n3cc([C@@H](N)CC(N)=O)nn3)CC2)n1 (stereo partly drawn)	6.3	-13.3	-5.7	0.9	-0.2	15.2
CC(=O)c1ccc(NS(=O)(=O)c2ccccc2)cc1	2.3	0.2	-6.1	0.9	0.5	16.2
COc1ccc(C(CNC(=O)c2cc(S(=O)(=O)NCc3ccccc3)ccc2C)N2CCOCC2)cc1 (stereo not drawn)	-1.9	27.6*	-18.9	-0.6	2.6	-21.2
COc1ccccc1Nc1nc(=O)[nH]nc1C	-1.4	-7.8	6.3	0.1	0.9	4.0
C=CC[n+]1ccc(/C=C2\C=Cc3cc(C)ccc3N2CC)c2ccccc21	-12.5	48.8*	15.2	7.5	4.5	-22.3
CCN1CCN(Cc2ccc(C(=O)Nc3ccc(C)c(NCc4cnc(NC(=O)OC)cn4)c3)cc2C(F)(F)F)CC1	-4.1	-0.5	33.1*!	-0.4	-0.2	-2.6
Cc1ccc(NS(=O)(=O)c2ccc(C(=O)NNC(=O)c3ccccc3O)cc2)cc1	15.6	-11.0	-8.8	1.7	2.2	32.0
FC(F)c1nnc2ccc(Cl)nn12	10.5	-28.1	-6.2	0.3	0.9	2.8
CCC(NC(=O)CCCc1ccccc1)c1ccccc1 (stereo not drawn)	-1.4	-4.8	6.2	-0.1	-0.5	19.7
O=C(COC(=O)CCc1nc2ccccc2s1)Nc1ccc(Cl)cn1	1.5	-10.9	0.6	1.4	2.4	-0.8
CCCSC(=S)c1c(C)[nH]n(-c2ccccc2)c1=O	-28.9	-3.5	5.2	16.0*	20.1	-4.0
Nc1ncnc2c1ncn2[C@H]1C[C@H](O)[C@@H](COP(=O)(O)O)O1	-2.2	10.4	30.4*	-0.4	1.3	-3.1
CC[C@]12c3[nH]c4ccc(OC)cc4c3CCN1C(=O)C(CC(=O)NCc1ccc(OC)c(OC)c1)C[C@@H]2C(=O)N1CCN(C(=O)C2CC2)CC1 (stereo partly drawn)	-11.8	-7.7	29.1*	-0.2	-0.6	13.0
Cc1cccc(Nc2nnc(SCC(=O)Nc3cccnc3Cl)s2)c1	-4.8	-12.3	2.2	3.1	4.9	20.3
Cc1nn(-c2ccccc2)c(C)c1C(=O)OCC(=O)Nc1ccccc1C(F)(F)F	23.1*	-17.0	-1.5	-1.9	-2.9	-13.7
CC(=O)NS(=O)(=O)c1ccc(NS(=O)(=O)c2ccc3ccccc3c2)cc1	4.5	-13.0	-7.7	0.8	0.7	5.4
Cn1c(C(=O)N2CCCC(C(=O)N3CCN(C(=O)c4ccco4)CC3)C2)cc2sccc21 (stereo not drawn)	-0.1	0.9	-21.2	1.2	9.8	1.6
CN1/C(=C\C(=O)CSc2ncn[nH]2)C(C)(C)c2ccccc21	-4.2	25.9*	1.0	4.0	4.3	-11.4
CCCc1cc(=O)[nH]c(SCC(=O)NC)n1	7.2	-42.9	-3.0	0.8	2.4	21.1
COc1ccccc1N1CCN(C(=O)c2oc3c(c2C)C(=O)CC(C)(C)C3)CC1	-8.5	28.4*	1.8	10.0	24.2	-25.8
O=c1[nH]c(C2CCN(S(=O)(=O)c3cccc([N+](=O)[O-])c3)CC2)nc2c1nnn2Cc1ccccc1	-20.5	0.3	55.1*	5.6	0.9	1.6
CCNC(=S)Nc1cc(C(=O)N2CCCC2)ccc1N1CCCC1	5.8	-13.1	-5.5	-0.6	-0.8	3.7
SMILES	M4 PAM	CHO-K1 Ca antag	CHRM4 antagonist	CHO-K1 Ca ag	CHRM4 agonist	CHO-K1 Ca PAM
CCn1c(SCC(=O)Nc2ccc(OC)cc2OC)nc2nc3c(cc2c1=O)COC(C)(C)C3	-9.5	-1.4	-0.1	2.2	10.6	1.1
CN1CCC(=NNC(=O)C(=O)NC2CCCCC2)CC1	14.8	-1.4	-3.1	-0.6	-1.2	14.3
CC1Oc2ccccc2N(CC(=O)NC2CC2)C1=O (stereo not drawn)	-3.1	-10.4	-14.7	0.3	2.1	8.7
CCOc1ccccc1CNn1cnnc1	-20.5	-7.4	-16.4	0.9	0.2	16.1
CCOC(=O)[C@]12CCC=C1N(Cc1ccco1)C(=O)[C@H](CC(=O)NCc1ccccc1)C2	8.4	-3.8	1.5	-0.2	0.8	-1.0
CC(C)c1c(C(=O)N/N=C/c2cccs2)nnn1-c1nonc1N	-2.2	3.0	4.8	33.1*	5.2	-9.6
Cc1ccc(-n2cccc2/C=C2/C(=N)N3C(=NC2=O)SN=C3S(C)(=O)=O)cc1Cl	16.2	20.6	30.9*	0.4	1.7	-12.8
FC(F)(F)c1nnc2c(Sc3ccc(Cl)cc3)nc3ccccc3n12	12.7	38.7*	-9.7	-0.4	0.5	-8.7
O=C1c2cccc3c(O)ccc(c23)C(=O)N1Cc1ccco1	-20.4	26.1*	27.9*	65.3*	99.1*	-3.9
CC(C)(C)NC(=O)NC(=O)COC(=O)c1ccc(OC(F)F)cc1	-9.2	27.7*	8.6	-0.1	-0.6	-11.0
Cc1ccc2nc(N3CC(=O)Nc4ccccc43)nc(-c3ccccc3)c2c1	1.9	-7.9	3.0	-0.1	0.1	20.8
COc1cc(OC)c(NC(=O)CCCn2c(=O)oc3ccccc32)cc1Cl	2.6	-6.6	-3.9	1.0	1.5	22.6
COC(=O)c1ccc(OCC(O)CN2CCc3cc(OC)c(OC)cc3C2c2ccccc2)cc1 (stereo not drawn)	-6.2	1.7	11.0	1.7	6.6	7.4
COc1ccccc1Cn1c(=S)[nH]c2cc(C(=O)N3CCC(C(N)=O)CC3)ccc2c1=O	0.8	2.1	5.1	0.3	0.9	-14.1
O=C(CCC(=O)N(CC(=O)NC1CCCC1)C1CCCCC1)Nc1ccccn1	3.0	26.8*	0.2	0.1	1.4	-14.4
CC1Oc2ccccc2N(CC(=O)NCc2ccccc2)C1=O (stereo not drawn)	23.4*	-2.7	-11.2	-0.3	3.8	-8.5
CCOC(=O)c1c(NC(=O)COC)sc(C)c1C	2.0	-6.3	-3.9	0.0	-2.5	2.4
COC(=O)c1ccccc1-c1c2ccc(=N)cc-2oc2cc(N)ccc12	-20.4	88.3*	101.5*	678.1*	+	-22.8
Cc1ccccc1CN1CCC(CNC(=O)C2CCCN(c3ncnc4c3nc3n4CCCCC3)C2)CC1 (stereo not drawn)	-21.7	-19.5	63.4*	1.6	3.2	1.2
CN1C[C@@H]2C(c3ccccc3)C3(c4cccnc4)CC2(C3)[C@H]1c1ccccc1 (stereo partly drawn)	-14.7	-2.1	56.7*	0.3	0.2	12.9
N#CC(=C1C=CC(=NO)C(Cl)=C1)c1ccc(Cl)cc1	-6.2	-15.7	39.2*	0.7	1.6	13.3
COCCCn1c(SCC(=O)N2CCCC2=O)nc2ccccc2c1=O	-1.4	-4.6	-10.2	1.2	4.4	7.4
Cc1cccc(N2CCN(C(=O)c3[nH]c(C(F)(F)F)nc3-c3ccccc3)CC2)c1C	-0.3	-14.5	-21.4	6.0	13.2	10.2
O=C(CCN1C(=O)/C(=C/C=C/c2ccccc2)SC1=S)Nc1nccs1	4.5	25.8*	4.4	-0.9	-0.7	-5.9
